Holding throughout (format): functional
The target of assay [1] is Solute carrier family 2, facilitated glucose transporter member 1 (Homo sapiens) (UniProt P11166). Nature of the assay: ST_JUDE_LEISH: Cytotoxicity at 2uM final concentration against transgenic Leishmania Mexicana promastigotes LmGLUT1 that are glucose transport deficient and complemented with the human glucose transporter GLUT1. Activity is measured by DNA content using SYBR green in vitro.

The target of assay [2] is Hexose transporter 1 (Plasmodium falciparum) (UniProt O97467). Nature of the assay: ST_JUDE_LEISH: Cytotoxicity at 2uM final concentration against transgenic Leishmania Mexicana promastigotes LmPfHT that are glucose transport deficient and complemented with the Plasmodium falciparum hexose transporter. Activity is measured by DNA content using SYBR green in vitro.
Assay [3] addresses Glucose transporter (Leishmania mexicana) (UniProt O61059). Nature of the assay: ST_JUDE_LEISH: Cytotoxicity at 2uM final concentration against transgenic Leishmania Mexicana promastigotes LmGT2 that are glucose transport deficient and complemented with the L. Mexicana glucose transporter 2. Activity is measured by DNA content using SYBR green in vitro.

Chain of Solute carrier family 2, facilitated glucose transporter member 1 (Homo sapiens) (P11166 whole entry): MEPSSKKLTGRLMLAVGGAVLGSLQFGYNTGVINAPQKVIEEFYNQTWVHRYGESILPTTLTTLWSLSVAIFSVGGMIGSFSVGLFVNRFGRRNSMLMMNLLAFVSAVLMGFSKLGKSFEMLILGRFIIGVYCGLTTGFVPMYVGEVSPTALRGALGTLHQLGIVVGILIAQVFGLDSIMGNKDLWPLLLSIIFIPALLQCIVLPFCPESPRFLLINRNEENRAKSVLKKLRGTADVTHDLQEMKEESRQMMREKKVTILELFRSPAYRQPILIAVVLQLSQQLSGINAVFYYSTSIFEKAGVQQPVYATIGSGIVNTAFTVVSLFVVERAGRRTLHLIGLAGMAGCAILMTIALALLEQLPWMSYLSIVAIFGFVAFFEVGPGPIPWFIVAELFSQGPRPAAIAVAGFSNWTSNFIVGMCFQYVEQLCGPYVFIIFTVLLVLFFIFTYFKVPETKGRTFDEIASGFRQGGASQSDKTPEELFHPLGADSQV

Usually inhibition stands for the relative decrease from the control value, in per cent. On to `COc1ccc(-n2nc(C)c3c2NC(=O)CC3c2ccccc2OCc2ccccc2F)cc1` (centres undefined), for which the inhibition in assay [1] is 11.7%; in assay [2], 11.4%; in assay [3] it was 9.27%.
For `COc1ccc(C2CC(c3cccs3)=NN2C(=O)c2ccccc2)cc1OC` (centres undefined), in that order: 6.92%, 1.98% and 5.57%.
Take `N#Cc1ccc2c(c1)CCN(CCC1CCC(NC(=O)Nc3ccncc3)CC1)C2` (centres undefined): the inhibition in assay [1] was determined as 5.14%; in assay [2] it was 3.65%; in assay [3], 5.01%.
For the compound `COc1ccc2nc(C)cc(Nc3ccc(N4CCN(C)CC4)cc3)c2c1`, the inhibition in assay [1] turned out to be 0.93%; in assay [2], 2.03%; in assay [3] it was 0.99%.
Turning to `Nc1cccc(CNCc2ccc(-c3ccc(-c4nc5cc(F)ccc5[nH]4)s3)cc2)c1`, the values for the inhibition in assay [1], in assay [2] and in assay [3] were -2.38%, 0.25% and -1.11%, respectively.
For `COc1ccc(CC(=O)NC(CCCN2CCC(c3ccccc3)CC2)c2ccc(Cl)c(Cl)c2)cc1OC` (centres undefined), in that order: 1.29%, 2.2% and 0.22%.
For `Cc1cc(N(C)C)nc(Nc2ccc(NS(=O)(=O)c3ccccc3)cc2)n1`, in that order: 7.64%, 10.6% and 5.82%.
`CC(C)c1ccc(NC(=O)c2cccc(CN3CCCN(Cc4cccc(O)c4)CC3)c2)cc1`: the inhibition turned out to be 15.4% in assay [1], 12% in assay [2] and 7.67% in assay [3].
The like results for `O=C(NCc1ccc(F)cc1)Nc1ccc(-c2ccc(-c3nc4ccccc4[nH]3)cc2)cc1` were, in that order, 1.28%, -0.46% and 0.75%.
For `CC(C)c1ccc(O)cc1Nc1ccnc2ccc(C(F)(F)F)cc12`, in that order: 1.29%, -0.72% and -0.66%.
For `O=C(Nc1ccc(C(F)(F)F)cc1)NC1CCN(c2ccnc3ccccc23)CC1`, in that order: 4.74%, 3.35% and -3.98%.
On to `CC1(C)CC(NCCCCCCCOc2ccc(OCc3ccccc3)cc2)CC(C)(C)N1`, for which the results for the inhibition in assay [1], in assay [2] and in assay [3] were 103%, 102% and 55.4%, respectively.
For `CCCc1cc(OC)c(C[C@@H]2c3cc(O)c(Cl)cc3CCN2C)cc1OC`, in that order: 3.17%, 2.87% and 3%.
On to `COc1ccc2ncc(C)c(CCN3CCC(NCc4ccc5c(n4)NC(=O)CS5)CC3)c2c1`, for which the inhibition in assay [1] was 8.73%; in assay [2] it was 6.68%; in assay [3], 6.71%.
For `O=C(NCc1ccc(Cl)cc1)c1ccc(CN2CCCN(CC3CCCCC3)CC2)cc1`, in that order: 4.46%, 5.73% and 5.25%.
The like results for `CC(C)c1cccc(OCC2CCN(c3ccc(C(=O)Nc4ccccc4)cn3)CC2)c1` were, in that order, 11.2%, 10.6% and 9.04%.
For `CN(C)CCCNC(=O)c1ccccc1Sc1ccccc1C#N`, in that order: 0.79%, 1.43% and 1.54%.
Turning to `c1cc(CNC2CCN(CC3CCCCC3)CC2)cc(-n2ccnc2)c1`, the figures for the inhibition in assay [1], in assay [2] and in assay [3] were -0.57%, -0.48% and 1.45%, respectively.

For the origin of these results see ChEMBL document CHEMBL3433997, “St. Jude Leishmania screening dataset” (2016).
